Test results taken from PubChem BioAssay AID2551 (National Center for Advancing Translational Sciences (NCATS), 2010).
Hit rate of the full screen: of about 310,000 compounds, about 17,000 (5.5%) were called active. A call without a number means that no potency is given here. Not shown: some 11% with an inconclusive outcome. Calls come from the whole dose curve; as a rule, active = well fitted inhibition curve with a large enough effect; inconclusive = small, poorly fitted or top-dose-only effect, or effect the other way; inactive = no such curve, though single readings can be large or run the other way. The full list was thinned out, with actives kept by preference.

What follows are compounds tested against Nuclear receptor ROR-gamma (Mus musculus) (UniProt P51450) (assay: qHTS for inhibitors of ROR gamma transcriptional activity). Details: Drosophila S2 Gal4-RORgamma UAS-luciferase reporter, 20 h; series mostly up to 53.6 µM.
Method in brief: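 Stably transfected Drosophila Schneider cells are the test system, with ROR gamma fused to Gal4 and luciferase under UAS control; luminescence is read after 20 hr of 700 uM copper sulfate induction at ambient temperature.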
Note: nearly all actives have a fitted effect of over 60% in size.
Potency is the fitted concentration of half-maximal effect.

Nuclear receptor ROR-gamma (Mus musculus), sequence (P51450 whole entry, looked up, the tested form may be a part): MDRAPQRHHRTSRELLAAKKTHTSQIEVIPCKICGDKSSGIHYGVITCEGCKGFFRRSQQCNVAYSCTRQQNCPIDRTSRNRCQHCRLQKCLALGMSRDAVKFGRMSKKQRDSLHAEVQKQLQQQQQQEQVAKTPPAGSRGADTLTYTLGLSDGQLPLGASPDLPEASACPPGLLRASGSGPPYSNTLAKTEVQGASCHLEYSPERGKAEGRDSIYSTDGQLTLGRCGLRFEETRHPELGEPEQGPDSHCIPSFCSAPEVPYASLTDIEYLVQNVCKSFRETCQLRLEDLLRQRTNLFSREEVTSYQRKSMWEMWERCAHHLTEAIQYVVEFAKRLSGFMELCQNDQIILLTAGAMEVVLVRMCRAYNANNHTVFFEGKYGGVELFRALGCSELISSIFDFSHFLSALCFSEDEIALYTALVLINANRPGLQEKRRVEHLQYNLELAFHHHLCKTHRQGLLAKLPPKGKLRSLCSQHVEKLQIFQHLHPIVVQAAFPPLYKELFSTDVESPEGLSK

Row | Structure (SMILES) | Potency | activity change, negative = inhibition
1 | NC(=O)c1cc(S(=O)(=O)N2CCCC2)ccc1OCc1ccc(F)cc1 | inactive | –
2 | Cc1ccc(C2C3=C(Nc4[nH]n(-c5ccccc5)c(=O)c42)c2ccccc2C3=O)cc1 (stereo not given) | inactive | –
3 | CCOc1ccccc1/C=N/Nc1nc2ccccc2o1 | 6.31 µM (active) | –
4 | O=C(O)/C=C/c1cn(-c2ccccc2)nc1-c1cccs1 | inactive | –
5 | Cc1ccc(NC(=O)CSc2nn3c(=O)c(C)nnc3s2)cc1Cl | inactive | –
6 | COc1ccc(S(=O)(=O)Nc2ccc(O)c(Sc3nc4ccccc4s3)c2)cc1 | – | 1.49% [at 10 µM] (inactive)
7 | O=C(Nc1c2c(nn1-c1ccccc1)CS(=O)(=O)C2)C1CCCC1 | inactive | –
8 | O=C(CCCOc1ccc(Cl)cc1Cl)NNC(=O)C1CCC1 | inactive | –
9 | Cc1cccc(NC(=S)Nc2ccc(Br)cc2)c1 | 7.08 µM (active) | –
10 | CC(C)(C)Nc1nc(-c2ccccn2)nc2ccccc12 | 1.41 µM (active) | –
11 | Cn1nc(-c2ccccc2)c2cc([N+](=O)[O-])ccc21 | inactive | –
12 | CCOC(=O)c1cnc(-c2ccccc2)nc1Oc1ccc(C)cc1 | inactive | –
13 | O=C(NNc1ccccn1)c1ccc(Cl)nc1 | 12.6 µM (active) | –
14 | Cc1cc(-c2nnc(SCC(=O)Nc3ccc(F)cc3)n2N)n[nH]1 | inactive | –
15 | CCOC(=O)c1cc(C)nc(S(C)(=O)=O)c1C#N | 8.91 µM (active) | –
16 | COc1ccc(CCNC(=O)CN2C(=O)CCSc3ccccc32)c(OC)c1 | inactive | –
17 | COc1cccc(C(=O)N/N=C(\C)c2cccc(NC(=O)c3ccc(F)cc3)c2)c1OC | inactive | –
18 | O=C(CCCN1C(=O)/C(=C/c2ccccc2)SC1=S)Nc1ccc(O)cc1 | 3.98 µM (active) | –
19 | O=C(N/N=C/c1c[nH]c2ccccc12)c1ccccc1O | 5.62 µM (active) | –
20 | S=C(c1ccccc1)N1CCCC1 | inactive | –
21 | COc1ccc(C(C(=O)NC2CCCC2)N(CCCO)C(=O)Cn2nnc(-c3ccc(C)o3)n2)cc1 (stereo not given) | inactive | –
22 | COCC(C)n1c(C)cc(C(=O)CSc2cc(C)c3ccccc3n2)c1C (stereo not given) | inactive | –

Row | Structure (SMILES) | Potency | activity change, negative = inhibition
23 | CC(C)c1ccc2oc(=O)cc(CN3CCN(Cc4ccccc4)CC3)c2c1 | inactive | –
24 | COc1ccc(/C=C2/C(=O)N(c3ccccc3)N=C2C)c(OC)c1 | inactive | –
25 | Cc1nc2ccccc2n1CC(=O)N/N=C/c1cccnc1 | inactive | –
26 | CC(Oc1ccccc1[N+](=O)[O-])C(=O)N/N=C/c1ccoc1 (stereo not given) | inactive | –
27 | CCOC(=O)N1CCN(Cc2nnc(-c3ccccc3Cl)o2)CC1 | inactive | –
28 | Oc1ccc(/C=N/NC2=NCCCCC2)c(O)c1 | 11.2 µM (active) | –
29 | O=C(c1cncc(Br)c1)N1CCN(c2ccc([N+](=O)[O-])cc2)CC1 | inactive | –
30 | CCCCNC(=S)N/N=C1\CCCCc2ccccc21 | 2 µM (active) | –
31 | C=CCn1c(SCC(=O)NC)nnc1C12CC3CC(CC(C3)C1)C2 | inactive | –
32 | CCOc1cc(/C=N/n2cnnc2)c(Br)cc1O | 7.08 µM (active) | –
33 | COc1ccc(Nc2ncnc3sc(C)cc23)cc1 | inactive | –
34 | CN(CC(=O)Nc1c(Cl)cccc1Cl)C(=O)c1ccncc1 | inactive | –
35 | COc1ccc2nc(NC(=O)[C@@H]3CCCN3C(=O)c3cccs3)sc2c1 | inactive | –
36 | COCCc1nn2c(=O)cc(COC(=O)c3cc(OC)c(OC)c(OC)c3)nc2s1 | inactive | –
37 | O=C1CCC(C(=O)N2CCC(O)(c3ccccc3)CC2)CN1CCc1ccccc1 (stereo not given) | inactive | –
38 | Cc1cc(=O)oc2cc(OCC(=O)N3CCN(c4ccc(F)cc4)CC3)c(Cl)cc12 | inactive | –
39 | Cc1c(Cl)cccc1NC(=O)CSc1ccc(-c2cccnc2)nn1 | inactive | –
40 | COc1cccc(NC(=O)c2nn(-c3ccc(OC)cc3OC)c(=O)c3ccccc23)c1 | inactive | –
41 | Cc1cc(NC(=O)CCN2CCN(Cc3ccccc3)CC2)ccc1Br | inactive | –
42 | N#C/C(C(=S)Nc1ccccc1)=C1/NN=C(N2CCOCC2)N1c1ccccc1 | 1.26 µM (active) | –
43 | O=S1(=O)CCOC[C@H](CC2CCCCC2)N1Cc1ccc(F)cc1 | inactive | –
44 | Cc1ccc(-n2nc3c(c2NC(=O)c2ccc4c(c2)OCO4)CSC3)c(C)c1 | inactive | –

Row | Structure (SMILES) | Potency | activity change, negative = inhibition
45 | Cc1cc(=O)n2nc(N3CCC(C(=O)Nc4c(F)c(F)c(F)c(F)c4F)CC3)sc2n1 | inactive | –
46 | N#CC1=C(SCc2ccc(C#N)cc2)N=C(N)C(c2nc(-c3ccccc3)cs2)C12CCCCC2 (stereo not given) | 11.2 µM (active) | –
47 | Clc1ccc2nc(-c3ccccc3)nc(C(Cl)Cl)c2c1 | inactive | –
48 | O=C(c1cnc(Cl)c(Cl)c1)N1CCN(S(=O)(=O)c2ccc(F)cc2)CC1 | inactive | –
49 | Cc1[nH]nc(-c2ccc(OCc3cnn(-c4ccccc4)c3)cc2O)c1Oc1ccc(Cl)cc1 | 2.24 µM (active) | –
50 | Cc1cc(C)c(NC(=O)CN2CCCCCC2)c(C)c1 | inactive | –
51 | COc1ccc(/C=N/NC(=O)Cn2cc(C(F)(F)F)ccc2=O)cc1 | inactive | –
52 | Oc1ccc(N=Nc2nccs2)c(O)c1 | 7.08 µM (active) | –
53 | CCN(CC)C(=O)COc1coc(CN2CCN(Cc3ccccc3)CC2)cc1=O | inactive | –
54 | CC(C)OCCCNC(=O)CN1C(=O)/C(=C/c2ccccc2F)Oc2ccccc21 | inactive | –
55 | CCOc1ccc(NC(=O)C(C)N2C(=O)c3ccccc3C2=O)cc1 (stereo not given) | inactive | –
56 | CCOc1ccc(NC(=O)c2cccc3c2C(=O)N(CC2CCCO2)C3)cc1 (stereo not given) | inactive | –
57 | COc1cccc(CN(C)CC(O)COC(c2ccccc2)c2ccccc2C)c1 (stereo not given) | inactive | –
58 | CCC1C/C(=C/c2cccs2)C(=O)/C(=C/c2cccs2)C1 (stereo not given) | inactive | –
59 | C=C(Br)Cn1c(CCCC)nc2ccccc21 | 15.8 µM (active) | –
60 | CC(C)CNC(=O)C(=O)NCC(c1ccc2c(c1)OCO2)N1CCOCC1 (stereo not given) | inactive | –
61 | Cc1ccnc(SCC(N)=O)n1 | inactive | –
62 | COCCn1c(N)c(NCc2ccccc2)c(=O)[nH]c1=O | inactive | –
63 | Cc1cccc(OCc2ccc(C(=O)Nc3ccc(F)cc3)cc2)c1 | inactive | –
64 | C=CCNc1scc(-c2ccccc2)[n+]1CC=C | 12.6 µM (active) | –
65 | O=C(c1cc(-c2ccc(Cl)cc2)on1)N1CCN(c2ccccc2)CC1 | inactive | –
66 | COc1ccc(/C=N/Nc2nc(-c3ccc(C)cc3)c(C#N)c(=O)[nH]2)cc1 | – | 20.4% [at 1.91 µM] (inactive)

Row | Structure (SMILES) | Potency | activity change, negative = inhibition
67 | Cc1cc(C)c2c(n1)nn1c(-n3ccnc3)cc(C)nc21 | 10 µM (active) | –
68 | O=C(COC(=O)c1ccc(F)cc1)NCCCc1ccccc1 | inactive | –
69 | O=C(CNC(=O)Cc1ccccc1)N=Nc1c(O)[nH]c2ccc(Br)cc12 | inactive | –
70 | CC(C)CCn1c(=O)c2c(nc3n2CCCN3Cc2ccccc2)n(C)c1=O | inactive | –
71 | COc1cccc(NC(=O)CSc2nnc(Cc3ccc(OC)c(OC)c3)o2)c1 | inactive | –
72 | Cc1ccc(-n2cc(CN(C)Cc3nccn3C)c(-c3cccc(C)c3)n2)cc1 | 7.94 µM (active) | –
73 | CC(=O)c1ccc(NC(=S)NC(=O)CC(C)C)cc1 | 12.6 µM (active) | –
74 | Cc1cnc(NC(=O)CSc2nnc(C)s2)s1 | inactive | –
75 | CCOc1cc(N2CCOCC2)c(OCC)cc1NC(=O)COc1cccc2cccnc12 | inactive | –
76 | CC1(C)CC(=O)C=C(Nc2ccccc2)C1 | inactive | –
77 | O=C(NCCc1c[nH]c2ccccc12)C1CCN(Cc2ccc(Br)cc2)CC1 | inactive | –
78 | CCOc1ccc(-c2n[nH]c(=S)n2/N=C/c2cc3c(cc2[N+](=O)[O-])OCO3)cc1 | – | -47.7% [at 10 µM] (inactive)
79 | Oc1ccc(Br)cc1/C=N/Nc1ccccn1 | 5.62 µM (active) | –
80 | CCCC(=O)N1CCN(c2nnc(-c3ccc(C)cc3)c3ccccc23)CC1 | inactive | –
81 | Cc1ccc(C(=O)NCCN2CCOCC2)cc1C | inactive | –
82 | O=C(CCn1nnc2ccccc21)OCC(=O)c1ccc([N+](=O)[O-])cc1 | inactive | –
83 | Cc1cccc(NC(=O)CSCC(=O)Nc2nnc(C3CC3)s2)c1 | inactive | –
84 | O=C(Cc1ccc(F)cc1)N/N=C/c1ccc2c(c1)OCO2 | inactive | –
85 | CC1CN(CC(=O)NC(C)c2ccccc2)CC(C)O1 (stereo not given) | inactive | –
86 | COc1cc(C2/C(=C(\O)c3ccc4c(c3)CC(C)O4)C(=O)C(=O)N2c2nnc(C)s2)cc(OC)c1OC (stereo not given) | inactive | –
87 | COc1cc(/C=N/NC(=O)c2cccnc2)ccc1OC(=O)c1cccc(Br)c1 | 11.2 µM (active) | –
88 | CCCc1cc(=O)[nH]c(SCC(=O)OCc2ccccc2)n1 | inactive | –

Row | Structure (SMILES) | Potency | activity change, negative = inhibition
89 | COc1cccc(NC(=O)c2ccccc2SC)c1 | inactive | –
90 | Cc1cc(=O)oc(C)c1C(=O)N1CCCCC1 | inactive | –
91 | Cc1ccc(CC2CC(=O)N(c3cc(C)ccc3C)C2=O)cc1 (stereo not given) | inactive | –
92 | COc1cccc(N(CC(=O)NC2CCCC2)C(=O)CCCC(=O)Nc2ccccn2)c1 | inactive | –
93 | NC(=O)N1CCc2ccccc21 | inactive | –
94 | CCOC(=O)CSc1nnc(CNC(=O)c2cccs2)n1-c1ccccc1 | inactive | –
95 | COC(=O)c1ccc(CNC(=O)c2ccc3oc(C(C)C)nc3c2)cc1 | inactive | –
96 | COc1cccc(NC(=O)CN2CCN(CC(=O)Nc3ccccc3Cl)CC2)c1 | inactive | –
97 | COc1ccc(C(=O)Nc2cccnc2)cc1C(=O)Nc1cccnc1 | inactive | –
98 | CN(C)/N=C/c1cn(-c2ccccc2)nc1-c1cccnc1 | inactive | –
99 | COC(=O)Cn1c2ccc(C)cc2c2nc(C)sc21 | inactive | –
100 | O=c1[nH]c(-c2cccs2)nc2ccccc12 | inactive | –
101 | CC1Cc2ccccc2N1C(=O)c1cc2sccc2n1Cc1ccccc1 (stereo not given) | inactive | –
102 | CC1CC(C)CN(c2ccc(S(=O)(=O)N3CCOCC3)cc2)C1 (stereo not given) | inactive | –
103 | CC(C)c1ccc(NC(=O)NC2CCCCC2)cc1 | inactive | –
104 | C=C(C)CNC(=S)N/N=C/c1ccccc1OCC(=O)O | 10 µM (active) | –
105 | CNC(=S)N/N=C/c1ccc(N2CCOCC2)s1 | 1.26 µM (active) | –
106 | Brc1ccccc1C1N=C(c2ccccc2)NO1 (stereo not given) | inactive | –
107 | COc1ccc(OCC(O)CN(C)C(=O)C(C)Oc2ccccc2)cc1 (stereo not given) | inactive | –
108 | O=C(c1cccc(F)c1)N1CCC(O)(c2cccnc2)CC1 | inactive | –
109 | CC1CC(C)CN(C(=O)CCNC(=O)Cn2cnc3ccccc3c2=O)C1 (stereo not given) | inactive | –
110 | N#Cc1cc([N+](=O)[O-])ccc1NCC1CCCO1 (stereo not given) | inactive | –
